Screening data deposited in PubChem by National Center for Advancing Translational Sciences (NCATS).
In the library only some 7.9% were active in any assay of this set; here they are far more common.
KB-V1 cytotox = qHTS assay for MDR1-selective chemotherapeutics: Primary screen using the drug-selected MDR subline cells KB-V1 | AID 1347076, 2019 | 400,000 tested, 3.4% active | Potency, µM (top dose mostly 46.1 µM), most hits filed as cytotoxic | KB-V1 MDR cells viability, CellTiter-Glo, 72 h; further: on the % scale 0 is the no-effect control and ±100 the full control effect; nearly all actives have a fitted effect of over 60% in size
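In this primary screen, KB-V1 cells overexpressing P-gp are incubated with library compounds (lowest to highest concentration) for 72 h at 37 degrees C before a luminescent ATP viability read.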
HT1080-NT tox = qHTS for induction of synthetic lethality in tumor cells producing 2HG: qHTS for the HT-1080-NT fibrosarcoma cell line; Potency, µM (highest dose often 46.1 µM), without a hit: at the highest dose activity, negative = less viability, hits mostly cytotoxic; HT-1080-NT fibrosarcoma viability, CellTiter-Glo ATP luminescence, 48 h; 360,000 tested, 1.6% active;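 further: NT is the 2HG producing partner of a matched IDH1 knockdown line; 0% = DMSO-treated cells and -100% = media-only wells without cells; nearly all actives have a fitted effect of over 55% in size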
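Toxicity toward the 2HG-producing NT line was scored as %Activity, normalised to DMSO and no-cell wells, from CellTiter-Glo luminescence after 48 hours' treatment.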
KB-3-1 cytotox = qHTS assay for MDR1-selective chemotherapeutics: Primary screen using the parental adenocarcinoma cell KB-3-1 | AID 1347075, 2019 | 400,000 tested, 1.4% active | KB-3-1 viability, CellTiter-Glo ATP luminescence, 72 h | Potency, µM (doses to about 46.1 µM), usual class: cytotoxic; further: on the % scale 0 is the no-effect control and ±100 the full control effect; nearly all actives have a fitted effect of over 60% in size
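Here the drug-naive KB-3-1 line serves as comparator for MDR sub-line selectivity; cells received compound titrations, 72 h at 37 °C, then CellTiter-Glo readout.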
HT1080 IDH1KD tx = qHTS for induction of synthetic lethality in tumor cells producing 2HG: qHTS for the HT-1080-IDH1KD cell line | HT-1080 IDH1 knockdown viability, ATP luminescence, 48 h | Potency, µM (titrated, usually from 46.1 µM), without a hit: at the highest dose activity, negative = toxicity, actives largely listed as cytotoxic | 360,000 tested, 2% active;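 further: 0% = DMSO wells and -100% = cell-free medium wells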
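Cytotoxicity counter-line: IDH1KD HT-1080, 48 h, CellTiter-Glo. Curves classed by r2, magnitude and activity.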
SW480 rereplic = A quantitative high throughput screen for small molecules that induce DNA re-replication in SW480 colon adenocarcinoma cells; 340,000 tested, 1.8% active; SW480 DNA re-replication, Hoechst DNA content imaging, 48 h; AID 624297, 2012; Potency, µM (highest dose often 46.1 µM), for inactives: top-dose re-replication activation, most hits filed as activators; further: % of control where 0% means no effect; nearly all actives have a fitted effect of over 55% in size
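Hoechst fluorescence of nuclei (405 nm excitation, 500-530 nm emission) measured by plate-scanning imager after 48 hr compound exposure at 37 C; re-replication scored as increased number of nuclei with elevated intensity.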
MCF10A rerep = A quantitative high throughput screen for small molecules that induce DNA re-replication in MCF 10a normal breast cells. MCF 10A DNA re-replication, Hoechst nuclear intensity, 48 h. Potency, µM (top dose mostly 46.1 µM), without a hit: at the top dose activity, positive = re-replication, actives largely listed as activators. 350,000 tested, 2.9% active; further: % of control where 0% means no effect; nearly all actives have a fitted effect of over 50% in size
* marks the source's active call; other numbers are inactive results; i = inactive; ? = inconclusive; · = no result shown. The call rests on the fitted dose curve; in most records, active means well fitted curve in the direction sought with a large enough effect; inconclusive means small, poorly fitted or top-dose-only effect, or another doubt; inactive means no such curve, though single readings can be large; an effect the other way counts as inactive or inconclusive. Potency means the concentration at half of the fitted maximal effect.

SMILES	KB-V1 cytotox	HT1080-NT tox	KB-3-1 cytotox	HT1080 IDH1KD tx	SW480 rereplic	MCF10A rerep
COc1ccc(/C=N/NC(=O)c2cccc([N+](=O)[O-])c2)cc1OS(=O)(=O)c1ccc(C)cc1	21µM*	?	?	?	?	?
O=C(Nc1ccc2c(c1)OCO2)c1ccc(NC2CC2)c([N+](=O)[O-])c1	15µM*	?	?	-24%	?	?
Cc1nn2c(N3CCCC3)c3c(nc2c1-c1ccccc1)CCC3	?	5%	i	-2%	18µM*	7%
CCOC(=O)Cc1c(C)nc2c(-c3ccccc3)cnn2c1C	i	-3%	i	-10%	?	1.3µM*
COc1cccc(-c2nnc(NC(=O)c3ccccc3Br)o2)c1	i	?	?	?	?	-2%
COC(=O)c1sccc1NC(=O)c1c(F)c(F)c(F)c(F)c1F	i	18µM*	i	?	-31%	?
CC1Cc2cc(S(=O)(=O)N3CCN(c4ccccc4F)CC3)ccc2N1C(=O)C1CC1 (stereo not given)	i	-20%	?	-22%	-7%	4%
CC1=NN(c2ccc([N+](=O)[O-])cc2)C(=O)/C1=C\N(C)C	10µM*	8.2µM*	?	8.2µM*	-8%	-1%
Cc1nc2c(-c3ccccc3)c[nH]n2c(=O)c1Cc1ccccc1	?	7%	12µM*	-4%	17%	?
CCN1C(=O)/C(=C\N2CCN(c3ccc(F)cc3)CC2)SC1=S	2.6µM*	10%	i	-3%	-4%	1%
Cc1cccc(Cn2c(NCCO)nc3c2c(=O)n(C)c(=O)n3C)c1	4.1µM*	?	?	-3%	-4%	-11%
COc1cc2[nH]c(=O)n(CCCCCC(=O)NC3CCCC3)c(=O)c2cc1OC	i	-8%	i	-13%	-5%	-3%
COCCNC(=O)C1(C)CCN(Cc2ccc(C(C)C)cc2)C1 (stereo not given)	i	22%	i	19%	·	·
Cc1ccc(Cc2nnc3n(-c4ccccc4)nc(C(=O)c4ccccc4)n3c2=O)cc1	8.2µM*	-1%	?	-28%	18µM*	16µM*
Cc1ccc(S(=O)(=O)N2CC(C(=O)O)Oc3ccccc32)cc1 (stereo not given)	?	0%	i	-1%	-2%	0%
COc1ccccc1CCN1CCCC(CN(C)C(=O)c2ccoc2)C1 (stereo not given)	i	4%	i	2%	20%	-3%
Cc1sc2ncnc(N3CCC(C(=O)Nc4nc(-c5cccs5)cs4)CC3)c2c1C	5.2µM*	0%	?	2%	12%	?
CCN(CC)c1nc(SCCOC(=O)Nc2ccccc2)nc(N(CC)CC)n1	21µM*	?	i	?	3%	9.2µM*
COc1cc(NC(=O)C2CC(c3ccccc3O)=NO2)cc(OC)c1OC (stereo not given)	i	0%	i	-1%	·	·
Cc1cc(C(=O)CSc2nnc(-c3cccs3)o2)c(C)n1-c1ccccc1	i	3%	?	-2%	-33%	?
Cc1ccc(OCC(=O)Nc2ccc(S(=O)(=O)Nc3ncccn3)cc2)c(C(C)(C)C)c1	i	·	i	·	·	·
Cc1ccccc1C(=O)Nc1nnc(SCC(=O)NCc2ccco2)s1	i	7%	i	0%	?	10%
O=C(ONC1=NCCCCC1)c1ccc(Cl)cc1	i	16µM*	i	23µM*	-3%	-9%
Cc1ccc(Sc2ccc(/C=C3/C(=O)NN(c4ccccc4)C3=O)o2)cc1	i	0%	i	1%	-2%	5%
Cc1ccc(N=C2CCCCCN2C)c(C#N)c1	i	-7%	i	0%	-9%	1%
SMILES	KB-V1 cytotox	HT1080-NT tox	KB-3-1 cytotox	HT1080 IDH1KD tx	SW480 rereplic	MCF10A rerep
CC(C)C(NC(=O)CSCc1ccc([N+](=O)[O-])cc1)C(C)C	18µM*	8%	i	-2%	-1%	?
C=C1CC(Cn2cc(Br)c(=O)[nH]c2=O)(c2ccc(-c3ccccc3)cc2)OC1=O (stereo not given)	i	2.3µM*	?	1.6µM*	?	?
Cc1cc(C)c(NC(=O)CN(C2CCCCC2)C2CCCCC2)c(C)c1	?	4%	i	4%	1.8µM*	3.7µM*
Cc1ccccc1OCc1nnc(SCC(=O)Nc2ccc3c(c2)OCO3)n1C	i	?	i	7%	-10%	?
CN(C)c1ccc(/C=C2\Cc3ccccc3C2=O)cc1	i	·	i	·	·	·
COC(=O)CNC(c1ccccc1)c1cc(Br)ccc1NC(=O)CNC(=O)OCc1ccccc1 (stereo not given)	?	?	i	21µM*	11%	?
COc1ccccc1NC(=O)c1nnn(Cc2ccccc2)c1NC(=O)C(F)(F)F	21µM*	0%	18µM*	-18%	-4%	15%
Cc1ccc(N2C(=O)CSC23C(=O)N(CC(=O)NC2CCCCC2)c2ccccc23)cc1 (stereo not given)	18µM*	·	i	·	·	·
CCOc1ccc(CCNC(=O)CN2C(=O)COc3ccc(S(=O)(=O)N(CC)CC)cc32)cc1	i	·	i	·	·	·
C/C(=N\Nc1cc(C)nc(-c2ccccc2O)n1)c1ccccc1	i	?	i	?	?	?
CN1CC2(Cc3c1ccc1ccccc31)C(=O)OC(C)(C)OC2=O	?	23µM*	?	?	9%	25%
CC1=Nc2cc(C(=O)NCc3ccccc3Cl)ccc2Sc2c(C)ccc(C)c21	1.5µM*	·	1µM*	·	·	·
COc1ccccc1-c1nnc2sc(COc3ccc(Cl)cc3Cl)nn12	18µM*	-7%	?	-2%	5%	?
Cc1nn2c(N3CCN(C)CC3)cc(C(C)(C)C)nc2c1-c1ccccc1	?	21µM*	?	16µM*	?	?
CC[C@@]1(O)C[C@H](O[C@H]2C[C@@H](N(C)C)[C@@H](O[C@H]3C[C@@H](O)[C@@H](O[C@H]4CCC(=O)[C@@H](C)O4)[C@@H](C)O3)[C@@H](C)O2)c2c(cc3c(c2O)C(=O)c2c(O)cccc2C3=O)[C@H]1C(=O)OC	·	·	·	·	-10%	-1%
